This is an account of results in PubChem BioAssay AID1445 (SRMLSC, 2008).

Screen size: about 220,000 compounds; about 910 (0.41%) were called active. Only a selection was taken, and actives are over-represented in it overall. Measured potencies and affinities stand elsewhere. A number with no mark means an inactive call.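 How the source made its calls: active means primary inhibition above the hit cutoff, then over 50% inhibition at one or more dose response concentrations (cut at about 23% in these data, passing the limit was not always enough); inconclusive means conflicting primary data, or primary hits not chosen for dose response; inactive means low primary inhibition, or under 50% at every dose.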

In this assay the target is Aminopeptidase N (Plasmodium falciparum (isolate 3D7)) (UniProt O96935). As to the kind of experiment: P. falciparum M1AAP inhibitors, biochemical, fluorogenic H-Leu-NHMec substrate, 1536-well (AID 1445).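 Further: plate controls were DMSO full reaction for no effect and no enzyme background for full effect.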 The note with it: recombinant M1AAP, H-Leu-NHMec fluorogenic kinetic assay; at 30 µM, hits give high values unless noted.
Chain of Aminopeptidase N (Plasmodium falciparum (isolate 3D7)) (O96935 whole entry, looked up): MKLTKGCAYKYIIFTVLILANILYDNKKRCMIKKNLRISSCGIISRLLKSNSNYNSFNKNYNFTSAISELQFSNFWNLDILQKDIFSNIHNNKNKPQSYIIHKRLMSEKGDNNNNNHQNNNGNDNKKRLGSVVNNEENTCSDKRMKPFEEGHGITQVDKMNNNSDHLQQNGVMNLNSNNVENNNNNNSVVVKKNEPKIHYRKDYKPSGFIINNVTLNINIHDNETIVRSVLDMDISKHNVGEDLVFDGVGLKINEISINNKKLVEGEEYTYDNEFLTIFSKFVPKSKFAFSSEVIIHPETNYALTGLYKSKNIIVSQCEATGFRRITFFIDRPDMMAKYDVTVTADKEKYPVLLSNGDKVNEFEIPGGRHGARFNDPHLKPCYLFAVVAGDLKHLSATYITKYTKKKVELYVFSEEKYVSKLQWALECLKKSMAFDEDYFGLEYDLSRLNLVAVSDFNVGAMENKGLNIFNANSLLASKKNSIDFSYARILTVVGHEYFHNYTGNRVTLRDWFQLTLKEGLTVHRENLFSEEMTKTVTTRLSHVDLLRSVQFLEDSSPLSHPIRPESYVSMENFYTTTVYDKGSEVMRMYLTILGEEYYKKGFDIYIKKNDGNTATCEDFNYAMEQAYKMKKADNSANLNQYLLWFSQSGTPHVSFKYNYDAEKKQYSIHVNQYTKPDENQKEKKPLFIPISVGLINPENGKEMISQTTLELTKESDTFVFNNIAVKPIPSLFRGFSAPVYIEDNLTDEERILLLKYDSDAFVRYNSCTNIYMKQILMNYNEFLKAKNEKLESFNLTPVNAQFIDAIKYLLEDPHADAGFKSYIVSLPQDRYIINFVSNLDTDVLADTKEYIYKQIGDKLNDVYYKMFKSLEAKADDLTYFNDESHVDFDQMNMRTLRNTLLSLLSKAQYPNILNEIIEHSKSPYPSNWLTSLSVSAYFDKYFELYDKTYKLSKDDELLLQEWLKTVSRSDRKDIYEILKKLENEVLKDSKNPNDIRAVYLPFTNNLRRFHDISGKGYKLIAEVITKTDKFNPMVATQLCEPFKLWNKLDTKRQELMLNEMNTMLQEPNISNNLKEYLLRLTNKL
In general, inhibition refers to the relative decrease from the control value, in per cent. Consider `COc1cc2c(cc1OC)C(c1cccs1)NCC2` (stereo not given), for which the inhibition is 0.84%.
The figure for `C=CCn1c(N)cc(=O)nc1SC(C)C(=O)Nc1cccc2ccccc12` (stereo not given) is 14%; for `COCc1[nH]nc2c1C(c1ccsc1)C(C#N)=C(N)O2` (stereo not given) it is 1.23%.
The figure for `COc1cc(/C=C/C(=O)O)cc(S(=O)(=O)N2CCc3ccccc32)c1OC` is 7.41%.
Under `C=CCNc1ncnc2c1ncn2C1OC(CO)C(O)C1O` (stereo not given) stands -2.12%; under `Cc1ccc(S(=O)(=O)Oc2ccccc2/C=N/NC(=O)c2nn(C)cc2[N+](=O)[O-])cc1`, 9.1%; under `CCC(=O)Oc1ccc2c(C)cc(=O)oc2c1C(=O)CC`, 1.59%.
For the compound `CC(C)(C)N/C=C(\C#N)S(=O)(=O)c1ccc(Br)cc1`, the inhibition is -2.81%.
Under `COc1ccc(-n2c(SCC(=O)NCc3ccco3)nnc2-c2c[nH]c3ccccc23)cc1` stands 3.42%.
The figure for `O=C(c1ccco1)N1N=C(c2ccc(Br)cc2)CC1(O)C(F)(F)F` (stereo not given) is -1.14%.
For `Cc1ccc(NS(=O)(=O)c2ccc(NS(=O)(=O)c3cccs3)cc2)cc1`, the inhibition is -3.61%.
In the case of `CCCCc1ccc(NC(=O)C(C)CC)cc1` (stereo not given), the inhibition was 1.58%.
Under `CCCS(=O)(=O)N1CCCC(C(=O)NCc2ccc3c(c2)OCO3)C1` (stereo not given) stands 4.51%; under `CC(/C=C1\SC(=S)N(NC(=O)c2ccncc2)C1=O)=C\c1ccccc1`, 13.9%.
The figure for `CCOC(=O)c1oc2ccccc2c1CN1CCN(C)CC1` is 0.88%; for `CCCn1c2c(c(O)c(C(=O)Nc3ncccc3C)c1=O)CCCC2` it is 5.08%; for `C[C@H](CCC(=O)O)[C@H]1CC[C@H]2[C@@H]3C(=O)C[C@@H]4CC(=O)CC[C@]4(C)[C@H]3CC(=O)[C@]12C` it is 7.14%.
The figure for `CC1(NC(=S)NCCCCCCNC(=S)NC2(C)CCS(=O)(=O)C2)CCS(=O)(=O)C1` (stereo not given) is -1.81%; for `COCc1c(Br)c(C)nc(OCC(=O)N/N=C/c2cc(C)n(-c3ccc([N+](=O)[O-])cc3)c2C)c1C#N` it is 12%; for `Cc1cc(NC(=O)CN2C(=O)NC(C)(c3ccc(OC(F)F)cc3)C2=O)no1` (stereo not given) it is 7.82%.
As to `COc1ccc(S(=O)(=O)Nc2cc(Sc3ncn[nH]3)c(O)c3ccccc23)cc1`, the inhibition was 24.3% (active).
Under `CCS(=O)(=O)N1CCC(C(=O)NCc2cccs2)CC1` stands 10.2%.
The figure for `O=C(O)c1ccc(NS(=O)(=O)c2cc(Cl)ccc2Cl)cc1` is 5.33%; for `Cc1ccc(C)c2[nH]c(=O)c(C(c3nnnn3Cc3ccco3)N3CCc4ccccc4C3)cc12` (stereo not given) it is 24.6% (active); for `Cc1ccc(S(=O)(=O)c2nc(NCCCn3ccnc3)sc2Cl)cc1` it is 1.08%.
The figure for `CC1CN(Cc2c(O)ccc3c2oc(=O)c2ccccc23)CC(C)O1` (stereo not given) is 4.75%; for `CCOc1cc(C)c(C(C)C)cc1S(=O)(=O)n1ccc(C)n1` it is -2.68%.
Take `O=C1NCCCC1C(=O)N/N=C/c1ccccc1O` (stereo not given): the inhibition was 9.72%.
The figure for `O=C(CN1CCOCC1)NNc1nc(-c2ccccc2)c2cc(Br)ccc2n1` is 20.7%.
`Cc1cc(C)n(-c2ccc(C(=O)OCC(=O)Nc3ccc(S(=O)(=O)N4CCOCC4)cc3)cc2)n1`: the inhibition was -7.49%.
Regarding `CCOC(=O)c1c(-c2ccc(-c3ccccc3)cc2)csc1NC(=O)C1C2CCC(O2)C1C(=O)O` (stereo not given), the inhibition is 3.79%.
The figure for `Cc1nc(NS(=O)(=O)c2ccccc2)sc1C(=O)NN` is 6.77%; for `O=C(Nc1ccc(C(F)(F)F)cc1)c1ccccc1Br` it is -2.21%; for `CC(C(=O)c1c[nH]c(C(=O)N=CN(C)C)c1)c1ncc(C(F)(F)F)cc1Cl` (stereo not given) it is 0.78%.
Take `CCOc1ccc2nc(NC(=O)CSc3ccccc3)sc2c1`: the inhibition was 8.9%.
Under `O=c1[nH]c(SCc2ccccc2Cl)nc2c1CCCC2` stands -3.65%; under `O=C(CSc1nc2ccsc2c(=O)n1Cc1ccccc1)NCc1ccco1`, -0.89%; under `O=C(O)c1cccc(CN2C(=O)S/C(=C/c3cccc([N+](=O)[O-])c3)C2=O)c1`, 3.75%.
For `O=C1Nc2ccccc2S/C1=C/Nc1cccc(Cl)c1`, the inhibition was -0.46%.
The figure for `COc1ccccc1N1CCN(S(=O)(=O)CC23CCC(CC2=O)C3(C)C)CC1` (stereo not given) is -1.74%; for `O=C(O)COc1ccccc1/C=N/NC(=O)CSc1nnc(SCc2ccccc2)s1` it is 14.1%; for `CCOC(=O)CSc1nc2cc(C(=O)NCc3ccco3)ccc2c(=O)n1-c1ccc(F)cc1` it is 4.72%.
Under `CCC1=NN2C(=N)/C(=C\c3ccc(OCc4cc(=O)n5nc(CC)sc5n4)c(OC)c3)C(=O)N=C2S1` stands 32.8%; under `COc1ccc(-c2csc(NC(=O)c3ccc(OCC(=O)N4CCOCC4)c(OC)c3)n2)cc1OC`, -0.86%.
In the case of `CCc1nnc(NS(=O)(=O)c2ccc(NC(=S)NC(=O)/C=C/c3ccc(C(C)C)cc3)cc2)s1`, the inhibition was 19.8%.
The figure for `Cc1ccc(C)c(CS(=O)(=O)c2cn(CC(=O)N3CCC(C)CC3)c3ccccc23)c1` is 9.18%.
The figure for `CC12COC3(C(=O)NCCc4ccccc4)CC1CCC32C` (stereo not given) is 3.11%; for `CCC1(CC)Cc2ccccc2C(=O)N1` it is 2.59%; for `COc1cc(/C=N/NC(=O)C(Cc2c[nH]c3ccccc23)NC(=O)OCC(C)C)cc([N+](=O)[O-])c1OCc1ccccc1` (stereo not given) it is 9.91%.
The figure for `CCN(CC)S(=O)(=O)c1ccc(C(=O)Nc2ccc3c(c2)OCCO3)cc1` is 4.24%; for `Clc1cccc(-c2ccc(CNCCCN3CCOCC3)o2)c1` it is 2.45%.
Take `CCOc1cc(/C=C2\SC(=S)N(Nc3ccccc3)C2=O)ccc1O`: the inhibition is 14.7%.
The figure for `CC(=O)Nc1cccc(C(=O)Nc2ccccc2C(=O)O)c1` is -0.69%; for `O=C(O)C1C2C=CC(C2)C1C(=O)NCc1cccnc1` (stereo not given) it is 2.34%.
In the case of `CCOC(=O)N1CCC(NC(=O)C2=CCN(S(=O)(=O)c3ccc(F)cc3)CC2)CC1`, the inhibition is -3%.
The figure for `O=C(c1ccc(COCC(F)(F)F)o1)N1CCCCCC1` is -0.95%.
The figure for `COc1ccccc1NC(=O)c1cc([N+](=O)[O-])ccc1NCCN1C(=O)CCC1=O` is 10.1%; for `CCN(CC)CC(C)(C)NS(=O)(=O)c1ccc(Cl)cc1` it is -1.17%.
Under `Cc1nc2ccccc2c(=O)n1NC(=O)C1CCCCC1` stands 0.92%; under `CC(C)NC(=O)c1sc2nc3c(c(-c4cccs4)c2c1N)CN(C)CC3`, 5.01%.
`O=C(Cn1cnc2c(nnn2Cc2ccccc2)c1=O)c1ccc(Cl)cc1`: the inhibition was 2.57%.
The figure for `COc1cnn(Cc2ccccc2)c(=O)c1SCc1ccccc1` is 2.35%; for `Nc1nonc1C(=O)N/N=C/c1ccncc1` it is 9.52%.
Under `O=C(CCC(=O)N(CC(=O)NC1CCCC1)Cc1ccc2c(c1)OCO2)Nc1nccs1` stands 12.3%; under `O=C(COc1cc(F)ccc1[N+](=O)[O-])Nc1ccc(N2CCOCC2)cc1`, 1.97%.
Under `COc1ccc(N2CCN(c3ccc(N4C(=O)CC(C)C4=O)cc3[N+](=O)[O-])CC2)cc1` (stereo not given) stands -8.33%; under `Cn1cc(Br)c(C(=O)Nc2ncc(Br)s2)n1`, 3.9%; under `CCC(C)(C)NC(=O)C(c1cccnc1)N(C(=O)c1csnn1)c1ccccc1` (stereo not given), -0.28%.
For the compound `CC(C)C(=O)Nc1cccc(-c2nc3ccccc3o2)c1`, the inhibition was 1.29%.
Regarding `CC(=O)Nc1ccc(-c2csc(N/N=C(/C)c3ccccc3)n2)cc1`, the inhibition was 11.9%.
The figure for `O=C(NCc1cccs1)C1CCCN(S(=O)(=O)c2cccc3cccnc23)C1` (stereo not given) is 21.9%; for `CCOc1ccccc1C1C(C(=O)OC)=C(N)OC2=C1C(=O)CCC2` (stereo not given) it is 3.31%.
Take `Cc1ccccc1Cn1c(Cc2ccccc2)nc2ccccc21`: the inhibition is -1.18%.
`CN1C(=O)/C(=C/c2coc3ccc(O)cc3c2=O)SC1=S`: the inhibition is -2.96%.
Regarding `CCOC(=O)c1cc(-c2csc(-c3cccc(Cl)c3)n2)on1`, the inhibition was -3.06%.
Under `O=C(CS)Nc1ccc2ccccc2c1` stands 6.21%.
The figure for `N#CC1=C(N)OC2=C(C(=O)CCC2)[C@]12C(=O)N(CC(N)=O)c1ccccc12` is 9.16%; for `O=C(Nn1c(C2CCCCC2)nc2ccccc2c1=O)c1ccc([N+](=O)[O-])cc1` it is 2.98%; for `Cc1ccccc1C(=O)Nc1ccnc(-c2ccncc2)n1` it is -1.17%.
The figure for `COc1ccc(/C(C)=N\Nc2nc(-c3ccc(Cl)cc3)cc(C(F)(F)F)n2)cc1OC` is -2.08%; for `CCOc1ccc(C(=O)N[C@H](C(=O)Nc2ccc(OC)c(S(=O)(=O)N3CCOCC3)c2)C(C)C)cc1` it is 2.14%.
Regarding `O=C(Nc1nc2ccccc2[nH]1)c1ccc(Br)o1`, the inhibition was 0.56%.
For the compound `c1cncc(Cc2cc3ccccc3[nH]2)c1`, the inhibition is 4.4%.
The figure for `O=C(NCc1cccs1)c1nn2cccnc2c1Cl` is 12.7%; for `CCNC(=S)N1CCC(NC(=O)c2ccco2)CC1` it is -4.14%; for `CC(=O)N1CCN(C(C)=O)C1c1ccccc1` it is 4.82%.
`Cc1cccc2cc(CN(Cc3cccs3)S(=O)(=O)c3ccc4c(c3)OCCO4)c(=O)[nH]c12`: the inhibition is 4.88%.
For `COc1ccc(S(=O)(=O)N2CCC(C(=O)Nc3ccc4c(c3)OCCO4)CC2)cc1OC`, the inhibition was 1.25%.
Under `O=C(NCc1cccs1)C1CCN(S(=O)(=O)c2ccc3c(c2)OCCO3)CC1` stands 23.4% (active).
For the compound `O=C(Nc1ccncc1)Nc1ccccn1`, the inhibition was 3.11%.
The figure for `c1ccc(C2=Nn3c(nnc3-c3ccco3)SC2)cc1` is 7.07%; for `COc1cccc(Cn2cnc3c(NS(=O)(=O)c4ccc(Cl)cc4)c(C)c(C)cc32)c1` it is 7.11%.
The figure for `Cc1ccc(NC(=O)N2CCN(S(=O)(=O)c3ccccc3)CC2)cc1` is -1.89%; for `Cn1c(O)c(C=NCC2CCNCC2)c(=O)n(C)c1=O` it is -0.42%.
The figure for `CCc1cc(=O)oc2c(C)c(O)c(CN(C)C)cc12` is 9.74%.
